Calls of active or inactive are those of the source.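 Rule for the calls: active = compounds whose cell count with miR-34 switched on is under 0.7 times the count with it off; inactive = the rest.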
Test: viability loss with induced miR-34 in A549 – imaging, A549 dox-inducible miR-34, nuclei and caspase counts, primary screen (AID 1347080); note: test concentration not given here
Conditions: A549 miR-34 inducible, Hoechst nuclei count, 48 h; stronger effect = lower value; cell number ratio, induced over uninduced
In the case of CCCCCC(=O)OC[C@H](CO)OC(=O)CCCCC, the fold change is reported as 0.964 (inactive).
With CN(C)c1cc(NC(=O)CNC(C)(C)C)c(O)c2c1C[C@H]1C[C@@H]3C(C(=O)C(C(N)=O)=C(O)[C@H]3N(C)C)C(=O)C1=C2O (stereo not given in full) the fold change was 0.886 (inactive).
For N#Cc1cc2c(OCC(O)CN3CCN(C(c4ccccc4)c4ccccc4)CC3)cccc2[nH]1 (stereo not given), the fold change was 0.956 (inactive).
For CC(C)(CCCCCCCCCCC(C)(C)CC(=O)O)CC(=O)O, the fold change was 0.985 (inactive).
For N[C@@H](Cc1ccc(O)c([N+](=O)[O-])c1)C(=O)O, the fold change was 0.943 (inactive).
With CCCCCCCCCCCCCCCCOC[C@@H](CO)SC(C)=O the fold change was 1.02 (inactive).
In the case of CCCCCCCCCCCCCCCC(=O)N[C@H](C)CO, the fold change is reported as 0.916 (inactive).
In the case of CCCCC[C@H](O)/C=C/[C@@H]1[C@@H](C/C=C\CCCCO)[C@@H](O)C[C@H]1O, the fold change is reported as 0.871 (inactive).
In the case of CC(C)OC(=O)CCC/C=C\C[C@@H]1[C@@H](/C=C/[C@H](O)CCc2ccccc2)[C@H](O)C[C@@H]1O, the fold change is reported as 0.945 (inactive).
In the case of CCCCC[C@H](O)/C=C/[C@H]1CCC(=O)[C@@H]1CCCCCCC(=O)O, the fold change is reported as 0.938 (inactive).
For CC(C)(C)OC(=O)N1CCC(OCc2nc(-c3ccncc3)no2)CC1, the fold change was 1.03 (inactive).
With CC(C)OC(=O)CCC/C=C\C[C@@H]1[C@@H](/C=C/[C@H](O)C2Cc3ccccc3C2)[C@@H](F)C[C@@H]1O the fold change was 0.981 (inactive).
In the case of CC/C=C\C/C=C\C/C=C\C/C=C\CCCCCCC(=O)O, the fold change is reported as 1.03 (inactive).
With CCCCC[C@H](O)/C=C/[C@@H]1[C@H]2C/C(=C\CCCC(=O)O)C[C@H]2C[C@H]1O the fold change was 0.922 (inactive).
For CC(C)(O)c1ccccc1CC[C@H](SCC1(CC(=O)O)CC1)c1cccc(/C=C/c2ccc3ccc(Cl)cc3n2)c1, the fold change was 1.04 (inactive).
In the case of O=C(O)CCCCCCC1C(=O)N(Cc2ccccc2)C(=O)N1NCC(O)C1CCCCC1 (stereo not given), the fold change is reported as 0.813 (inactive).
For N=C(N)SCCC[C@H](N)C(=O)O, the fold change was 0.98 (inactive).
In the case of CCCCCCCCCCCCCCCCCCCC(=O)NCCO, the fold change is reported as 1.07 (inactive).
With O=C1OC2(c3ccc(O)cc3Oc3cc(Oc4ccc(O)cc4)ccc32)c2ccccc21 (stereo not given) the fold change was 0.956 (inactive).
In the case of CCCCC(C)(C)[C@H](O)/C=C/[C@H]1CCC(=O)[C@@H]1C/C=C\CCCC(=O)O, the fold change is reported as 0.973 (inactive).
With CCCCCC/C=C\CCCCCCCC(=O)OCC the fold change was 0.904 (inactive).
In the case of CC1CCN=C(N)C1 (stereo not given), the fold change is reported as 0.966 (inactive).
In the case of COc1ccc(/C=C/C(=O)CC(=O)/C=C/c2cccc(O)c2OC)cc1O, the fold change is reported as 0.925 (inactive).
With CCCCC/C=C\C/C=C\CCCCCCCC(=O)OCC(COC(=O)CCCCCCCCCCCCCCC)OC(=O)CCCCCCC/C=C\CCCCCCCC (stereo not given) the fold change was 1.03 (inactive).
For CCCCC/C=C\C=C\[C@H](O)CCCCCCCC(=O)O, the fold change was 1.01 (inactive).
For CCCCC[C@H]1/C=C/[C@@H]2[C@@H](C/C=C\CCCC(=O)O1)[C@@H](O)C[C@H]2O, the fold change was 0.933 (inactive).
In the case of CCCCC[C@H](O)/C=C/[C@@H]1[C@@H](C/C=C\CCCCCC(=O)O)[C@@H](O)C[C@H]1O, the fold change is reported as 0.876 (inactive).
For CCCCCC(=O)CC[C@H]1C=CC(=O)[C@@H]1C/C=C\CCCC(=O)O, the fold change was 0.899 (inactive).
In the case of C[C@]12CC[C@@H]3c4cc(O)c(O)cc4CC[C@H]3[C@@H]1CC[C@@H]2O, the fold change is reported as 0.847 (inactive).
With CCCCCCCCCCCCC/C=C/[C@@H](O)[C@H](CO)NC(=O)CCCCC the fold change was 0.988 (inactive).
In the case of CCCCCCCCCCCCCCCC(=O)SCCOP(=O)([O-])OCC[N+](C)(C)C, the fold change is reported as 1.04 (inactive).
With O=C(O)CCC/C=C\C[C@H]1C(=O)C[C@@H](O)[C@@H]1/C=C/[C@@H](O)Cc1ccccc1 the fold change was 0.985 (inactive).
With CCCCCCCCCCCCCCCC(=O)OC[C@H](COP(=O)([O-])OCC[N+](C)(C)C)OC(=O)CCCCCCCC(=O)/C=C/C(=O)O the fold change was 0.943 (inactive).
In the case of CC(C)CC[C@@H](O)[C@@H](C)C1CCC2C3CC=C4C[C@@H](O)CC[C@]4(C)C3CC[C@@]21C (stereo not given in full), the fold change is reported as 0.933 (inactive).
With CCCCC[C@H](O)/C=C/[C@@H]1[C@@H](C/C=C\CCCC(=O)N(CC)CC)[C@@H](O)C[C@H]1O the fold change was 0.98 (inactive).
In the case of CC(C)OC(=O)CCC/C=C\C[C@@H]1[C@@H](/C=C/C(F)(F)COc2ccccc2)[C@H](O)C[C@@H]1O, the fold change is reported as 1.05 (inactive).
In the case of CCCCCCCCCCOc1ccc(OCC(=O)Cn2cc(C(=O)OC)c3cc(C(=O)O)ccc32)cc1, the fold change is reported as 0.961 (inactive).
In the case of C=C1C(=O)O[C@H](CCCCCCCC)[C@H]1C(=O)O, the fold change is reported as 1.04 (inactive).
In the case of CCCCCCCCCCCC(=O)c1nc2ncccc2o1, the fold change is reported as 0.934 (inactive).
For CCCCC[C@H](O)/C=C/[C@H]1[C@H](O)CC(=O)[C@@H]1C/C=C\CCCC(=O)NCCO, the fold change was 1.16 (inactive).

Same assay, conditions: A549 miR-34 inducible, Hoechst nuclei count, 48 h; measured here: relative caspase fold change +Dox/-Dox
In the case of CCCCCC(=O)OC[C@H](CO)OC(=O)CCCCC, the fold change is reported as 0.528.
In the case of CN(C)c1cc(NC(=O)CNC(C)(C)C)c(O)c2c1C[C@H]1C[C@@H]3C(C(=O)C(C(N)=O)=C(O)[C@H]3N(C)C)C(=O)C1=C2O (stereo not given in full), the fold change is reported as 0.781.
N#Cc1cc2c(OCC(O)CN3CCN(C(c4ccccc4)c4ccccc4)CC3)cccc2[nH]1 (stereo not given) showed a fold change of 1.38.
CC(C)(CCCCCCCCCCC(C)(C)CC(=O)O)CC(=O)O gave a fold change of 0.985.
With N[C@@H](Cc1ccc(O)c([N+](=O)[O-])c1)C(=O)O the fold change was 1.05.
With CCCCCCCCCCCCCCCCOC[C@@H](CO)SC(C)=O the fold change was 0.6.
CCCCCCCCCCCCCCCC(=O)N[C@H](C)CO showed a fold change of 0.934.
In the case of CCCCC[C@H](O)/C=C/[C@@H]1[C@@H](C/C=C\CCCCO)[C@@H](O)C[C@H]1O, the fold change is reported as 1.35.
CC(C)OC(=O)CCC/C=C\C[C@@H]1[C@@H](/C=C/[C@H](O)CCc2ccccc2)[C@H](O)C[C@@H]1O gave a fold change of 1.74.
CCCCC[C@H](O)/C=C/[C@H]1CCC(=O)[C@@H]1CCCCCCC(=O)O showed a fold change of 1.33.
For CC(C)(C)OC(=O)N1CCC(OCc2nc(-c3ccncc3)no2)CC1, the fold change was 0.58.
In the case of CC(C)OC(=O)CCC/C=C\C[C@@H]1[C@@H](/C=C/[C@H](O)C2Cc3ccccc3C2)[C@@H](F)C[C@@H]1O, the fold change is reported as 2.25.
CC/C=C\C/C=C\C/C=C\C/C=C\CCCCCCC(=O)O showed a fold change of 1.
Compound CCCCC[C@H](O)/C=C/[C@@H]1[C@H]2C/C(=C\CCCC(=O)O)C[C@H]2C[C@H]1O has a fold change of 1.13.
Compound CC(C)(O)c1ccccc1CC[C@H](SCC1(CC(=O)O)CC1)c1cccc(/C=C/c2ccc3ccc(Cl)cc3n2)c1 has a fold change of 0.195.
Compound O=C(O)CCCCCCC1C(=O)N(Cc2ccccc2)C(=O)N1NCC(O)C1CCCCC1 (stereo not given) has a fold change of 2.25.
In the case of N=C(N)SCCC[C@H](N)C(=O)O, the fold change is reported as 0.775.
Work on CCCCCCCCCCCCCCCCCCCC(=O)NCCO yielded a fold change of 0.773.
Work on O=C1OC2(c3ccc(O)cc3Oc3cc(Oc4ccc(O)cc4)ccc32)c2ccccc21 (stereo not given) yielded a fold change of 1.49.
For CCCCC(C)(C)[C@H](O)/C=C/[C@H]1CCC(=O)[C@@H]1C/C=C\CCCC(=O)O, the fold change was 1.01.
Compound CCCCCC/C=C\CCCCCCCC(=O)OCC has a fold change of 1.03.
Compound CC1CCN=C(N)C1 (stereo not given) has a fold change of 0.767.
In the case of COc1ccc(/C=C/C(=O)CC(=O)/C=C/c2cccc(O)c2OC)cc1O, the fold change is reported as 1.39.
CCCCC/C=C\C/C=C\CCCCCCCC(=O)OCC(COC(=O)CCCCCCCCCCCCCCC)OC(=O)CCCCCCC/C=C\CCCCCCCC (stereo not given) showed a fold change of 0.903.
With CCCCC/C=C\C=C\[C@H](O)CCCCCCCC(=O)O the fold change was 1.02.
Work on CCCCC[C@H]1/C=C/[C@@H]2[C@@H](C/C=C\CCCC(=O)O1)[C@@H](O)C[C@H]2O yielded a fold change of 1.
CCCCC[C@H](O)/C=C/[C@@H]1[C@@H](C/C=C\CCCCCC(=O)O)[C@@H](O)C[C@H]1O gave a fold change of 0.899.
CCCCCC(=O)CC[C@H]1C=CC(=O)[C@@H]1C/C=C\CCCC(=O)O gave a fold change of 1.77.
In the case of C[C@]12CC[C@@H]3c4cc(O)c(O)cc4CC[C@H]3[C@@H]1CC[C@@H]2O, the fold change is reported as 2.78.
For CCCCCCCCCCCCC/C=C/[C@@H](O)[C@H](CO)NC(=O)CCCCC, the fold change was 0.834.
CCCCCCCCCCCCCCCC(=O)SCCOP(=O)([O-])OCC[N+](C)(C)C gave a fold change of 0.949.
Work on O=C(O)CCC/C=C\C[C@H]1C(=O)C[C@@H](O)[C@@H]1/C=C/[C@@H](O)Cc1ccccc1 yielded a fold change of 1.05.
With CCCCCCCCCCCCCCCC(=O)OC[C@H](COP(=O)([O-])OCC[N+](C)(C)C)OC(=O)CCCCCCCC(=O)/C=C/C(=O)O the fold change was 0.858.
Compound CC(C)CC[C@@H](O)[C@@H](C)C1CCC2C3CC=C4C[C@@H](O)CC[C@]4(C)C3CC[C@@]21C (stereo not given in full) has a fold change of 1.03.
CCCCC[C@H](O)/C=C/[C@@H]1[C@@H](C/C=C\CCCC(=O)N(CC)CC)[C@@H](O)C[C@H]1O gave a fold change of 0.858.
CC(C)OC(=O)CCC/C=C\C[C@@H]1[C@@H](/C=C/C(F)(F)COc2ccccc2)[C@H](O)C[C@@H]1O gave a fold change of 0.899.
With CCCCCCCCCCOc1ccc(OCC(=O)Cn2cc(C(=O)OC)c3cc(C(=O)O)ccc32)cc1 the fold change was 0.386.
Work on C=C1C(=O)O[C@H](CCCCCCCC)[C@H]1C(=O)O yielded a fold change of 0.706.
With CCCCCCCCCCCC(=O)c1nc2ncccc2o1 the fold change was 1.01.
CCCCC[C@H](O)/C=C/[C@H]1[C@H](O)CC(=O)[C@@H]1C/C=C\CCCC(=O)NCCO showed a fold change of 1.44.

Source: PubChem BioAssay
